Assay results published in PubChem BioAssay (Tox21).
Records with an inconclusive call do not appear. Calls of active or inactive are those of the source. Unless noted, calls come from the whole dose curve; as a rule, active = well fitted curve in the direction sought with a large enough effect in the repeat runs; inconclusive = weak or mixed curves; inactive = no such curve, though single readings can be large; an effect the other way counts as inactive or inconclusive.

Columns and labels:
[1] = qHTS assay to identify small molecule agonists of the hypoxia (HIF-1) signaling pathway - cell viability counter screen (AID 1224844; calls by dose curve; note: nearly all actives have a fitted effect of over 50% in size)
How it was run: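 Same wells as the HIF-1 reporter screen; ME-180 cells carrying HRE-bla, 17 hr treatment at 37C; CellTiter-Glo luminescence read after 30 min at room temperature.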

[2] = qHTS assay to identify small molecule agonists of H2AX (AID 1224845; active = well fitted activation curve with a large enough effect in the signal ratio in the repeat runs, not every such curve was filed as active; the % refers to the signal ratio)
How it was run: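 Wild-type CHO-K1 cells, plated overnight, exposed 3hr at 37C to 15 concentrations (0.76% DMSO final). Lysed, then HTRF anti-pH2AX (S139) cryptate and anti-H2AX-d2 antibodies, 24 hr room temperature; 665/620 nm emission read.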

[3] = qHTS assay to identify small molecule agonists of the hypoxia (HIF-1) signaling pathway (AID 1224846; active = well fitted activation curve with a large enough effect in the signal ratio in the repeat runs, not every such curve was filed as active; the % refers to the signal ratio)
How it was run: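 In ME-180 cells bearing an HRE-bla construct, 17 h treatment with DMSO-dissolved compounds at 37C was followed by CCF4-AM loading to quantify reporter induction.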

[4] = qHTS assay to identify small molecule agonists of H2AX - cell viability counter screen (AID 1224847; calls by dose curve; note: top concentration of the series differs between compounds; nearly all actives have a fitted effect of over 30% in size)
How it was run: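 CHO-K1 cells plated overnight at 37C, then exposed 3 h at 37C to compounds at 15 concentrations (0.76% DMSO final). Viability by CellTiter-Glo luminescence after 30 min at room temperature.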

[5] = qHTS RealTime-Glo MT Cell Viability Assay in HepG2 cells - 24 hour (AID 1224867); note: nearly all actives have a fitted effect of over 50% in size
How it was run: (§1)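 HepG2 suspension premixed with RealTime-Glo reagents is plated at 600 cells per well and left 5 h at 37 C/5% CO2. Compounds in DMSO then go in, and bioluminescence reflecting viable cell number is recorded over 40 h.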

[6] = A CellTox Green Cytotoxicity Assay to monitor cytotoxicity in HEK293 cells - 0 hour (AID 1224869); note: nearly all actives have a fitted effect of over 50% in size
How it was run: (§2)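 Homogeneous no-lysis format: HEK293 cell suspension mixed with CellTox Green reagent, seeded, incubated 5 h at 37 C/5% CO2, then dosed by pintool with compound in DMSO.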

[7] = qHTS RealTime-Glo MT Cell Viability Assay in HepG2 cells - 40 hour (AID 1224870); note: nearly all actives have a fitted effect of over 50% in size
How it was run: (§3)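 HepG2 cells (600/well) mixed with RealTime-Glo MT reagent, settled 5 h at 37 C/5% CO2 before compound addition. Nonlytic NanoLuc luminescence from viable-cell prosubstrate reduction read repeatedly during 40 h treatment at 37 C.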

[8] = A CellTox Green Cytotoxicity Assay to monitor cytotoxicity in HEK293 cells - 40 hour (AID 1224871); note: nearly all actives have a fitted effect of over 45% in size
How it was run: as §2

[9] = qHTS RealTime-Glo MT Cell Viability Assay in HepG2 cells - 8 hour (AID 1224873); note: nearly all actives have a fitted effect of over 55% in size
How it was run: as §3

[10] = qHTS RealTime-Glo MT Cell Viability Assay in HEK293 cells - 40 hour (AID 1224874); conditions: RealTime-Glo luminescence; max response: hits give low values; note: nearly all actives have a fitted effect of over 50% in size
How it was run: (§4)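 Measured as luminescence from the same continuously cultured HEK293 wells at successive time points (0, 8, 16, 24, 32, 40 h) after compound addition. Reagent present from seeding; dosing at 5 h; incubation 37 C.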

[11] = A CellTox Green Cytotoxicity Assay to monitor cytotoxicity in HEK293 cells - 24 hour (AID 1224875); note: nearly all actives have a fitted effect of over 45% in size
How it was run: as §2

[12] = A CellTox Green Cytotoxicity Assay to monitor cytotoxicity in HepG2 cells - 16 hour (AID 1224876); note: nearly all actives have a fitted effect of over 45% in size
How it was run: (§5)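 Fluorescent DNA-binding dye, 600 HepG2 cells/well, 5 h preincubation then compound in DMSO; same plates read at 0–40 h, 37 C.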

[13] = qHTS RealTime-Glo MT Cell Viability Assay in HepG2 cells - 32 hour (AID 1224877); note: nearly all actives have a fitted effect of over 55% in size
How it was run: as §1

[14] = A CellTox Green Cytotoxicity Assay to monitor cytotoxicity in HepG2 cells - 24 hour (AID 1224878); note: nearly all actives have a fitted effect of over 45% in size
How it was run: as §5

[15] = A CellTox Green Cytotoxicity Assay to monitor cytotoxicity in HepG2 cells - 40 hour (AID 1224879); note: nearly all actives have a fitted effect of over 40% in size
How it was run: as §5

[16] = qHTS RealTime-Glo MT Cell Viability Assay in HEK293 cells - 0 hour (AID 1224880)
How it was run: as §4

[17] = qHTS RealTime-Glo MT Cell Viability Assay in HEK293 cells - 32 hour (AID 1224868)
How it was run: (§6)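 Reads taken at 0, 8, 16, 24, 32 and 40 h from the same wells. HEK293 cells (600/well) carried RealTime-Glo reagents from seeding, with compound added after a 5 h settle at 37 C.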

[18] = qHTS RealTime-Glo MT Cell Viability Assay in HEK293 cells - 16 hour (AID 1224872)
How it was run: as §6

[19] = qHTS assay to identify small molecule antagonists of the estrogen related receptor (ERR) signaling pathway from Tox21 library (AID 1224848); note: nearly all actives have a fitted effect of over 50% in size
How it was run: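 Compounds dissolved in DMSO are pin-transferred onto ERR reporter cells (2,000 per well) that have settled for 6 h at 37 C. Plates then incubate 18 h at 37 C before ONE-Glo luciferase reagent and a luminescence read 30 min later.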

[20] = qHTS assay to identify small molecule agonists of the estrogen related receptor (ERR) signaling pathway from Tox21 library (AID 1224849; calls by dose curve; note: nearly all actives have a fitted effect of over 15% in size); conditions: ERR reporter cell line, ONE-Glo luciferase, 18 h; at 92.4 µM (top of the series) unless noted
How it was run: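 Reporter cells (ERR, NTP source) treated with Tox21 10K compounds 18 h, 37 C. Readout: ONE-Glo luminescence, 30 min RT.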
% is set by controls: 0 for no effect and ±100 for the full control effect.

CCOc1cc(OCC)c(C(=O)CCC(=O)O)cc1OCC
inactive: Potency [1] | Potency [2] | outcome [3] | Potency [4] | Potency [5] | Potency [6] | Potency [7] | Potency [8] | Potency [9] | max response [10] 3.3% | Potency [11] | Potency [12] | Potency [13] | Potency [14] | Potency [15] | Potency [16]

CCN(CCO)CCCC(C)Nc1ccnc2cc(Cl)ccc12 (stereo not drawn)
inactive: activity change, negative = cytotoxicity [1] 2.32% [at 6.97 µM] | activation (H2AX phosphorylation) [2] -1.66% [at 14 µM] | activation [3] 0.22% [at 7.01 µM] | activity change, negative = cytotoxicity [4] 1.55% [at 14 µM] | activity change, negative = cytotoxicity [5] 2.56% [at 6.97 µM] | activity change, negative = cytotoxic [17] 2.9% [at 6.97 µM] | cytotoxicity [6] -2.9% [at 6.97 µM] | activity change, negative = cytotoxic [7] 0.0181% [at 6.97 µM] | cytotoxicity increase [8] -1.39% [at 6.97 µM] | viability change, negative = cytotoxic [9] 4.72% [at 6.97 µM] | max response [10] -1.22% | activity change [11] -1.16% [at 6.97 µM, hits give high values] | cytotoxicity increase [12] 19.7% [at 6.97 µM] | activity change, negative = cytotoxic [13] 2.34% [at 6.97 µM] | cytotoxicity [14] 14.8% [at 6.97 µM] | cytotoxicity increase [15] 10.5% [at 6.97 µM] | activity change, negative = cytotoxicity [16] 3.38% [at 6.97 µM]

S=C(S)NCCNC(=S)S
inactive: Potency [1] | Potency [2] | outcome [3] | Potency [4] | Potency [5] | Potency [6] | Potency [7] | Potency [8] | Potency [18] | Potency [9] | max response [10] -4.71% | Potency [11] | Potency [12] | Potency [13] | Potency [14] | Potency [15] | Potency [16]

CCOC(=S)SSC(=S)OCC
inactive: Potency [1] | Potency [2] | outcome [3] | Potency [4] | Potency [5] | Potency [6] | Potency [7] | Potency [8] | Potency [9] | max response [10] 1.68% | Potency [11] | Potency [12] | Potency [13] | Potency [14] | Potency [15] | Potency [16]

CC(=O)/C=C/C1C(C)=CCCC1(C)C (stereo not drawn)
inactive: Potency [1] | Potency [2] | outcome [3] | Potency [4] | Potency [5] | Potency [6] | Potency [7] | Potency [8] | Potency [18] | Potency [9] | max response [10] 0% | Potency [11] | Potency [12] | Potency [13] | Potency [14] | Potency [15] | Potency [16]

CC(C)CCCC(C)CCO (stereo not drawn)
inactive: Potency [1] | Potency [2] | outcome [3] | Potency [4] | Potency [5] | Potency [17] | Potency [6] | Potency [7] | Potency [8] | Potency [18] | Potency [9] | max response [10] 14.4% | Potency [11] | Potency [13] | Potency [15] | Potency [16]

CCCc1ccccc1
inactive: Potency [1] | Potency [2] | outcome [3] | Potency [19] | activity change, positive = activation [20] 2.82% | Potency [5] | Potency [17] | Potency [6] | Potency [7] | Potency [8] | Potency [18] | Potency [9] | max response [10] 0.274% | Potency [11] | Potency [12] | Potency [13] | Potency [14] | Potency [15] | Potency [16]

CCOc1nc2cccc(C(=O)O)c2n1Cc1ccc(-c2ccccc2-c2nn[nH]n2)cc1
inactive: Potency [1] | Potency [2] | outcome [3] | Potency [19] | activity change, positive = activation [20] 4.21% [at 42.5 µM] | Potency [5] | Potency [17] | Potency [6] | Potency [7] | Potency [8] | Potency [18] | Potency [9] | max response [10] 9.75% | Potency [11] | Potency [12] | Potency [13] | Potency [14] | Potency [15] | Potency [16]

CCCCCCCCCCCCC(=O)O
inactive: Potency [1] | Potency [2] | outcome [3] | Potency [4] | Potency [5] | Potency [17] | Potency [6] | Potency [7] | Potency [8] | Potency [9] | max response [10] 0.0822% | Potency [11] | Potency [12] | Potency [13] | Potency [14] | Potency [15] | Potency [16]

C#CCOC(=O)[C@@H](C)Oc1ccc(Oc2ncc(Cl)cc2F)cc1
inactive: Potency [1] | Potency [2] | outcome [3] | Potency [19] | activity change, positive = activation [20] -13.6% | Potency [5] | Potency [17] | Potency [6] | Potency [7] | Potency [8] | Potency [18] | Potency [9] | max response [10] -16.3% | Potency [11] | Potency [12] | Potency [13] | Potency [14] | Potency [15] | Potency [16]

CCCCCCCCCO
inactive: Potency [1] | Potency [2] | outcome [3] | Potency [19] | activity change, positive = activation [20] 5.42% | Potency [5] | Potency [17] | Potency [6] | Potency [7] | Potency [8] | Potency [18] | Potency [9] | max response [10] 18.9% | Potency [11] | Potency [12] | Potency [13] | Potency [14] | Potency [15]

N[C@H]1C(O)O[C@H](CO)[C@H](O)[C@@H]1O (stereo partly drawn)
inactive: Potency [1] | Potency [2] | outcome [3] | Potency [19] | activity change, positive = activation [20] 1.03% | Potency [5] | Potency [17] | Potency [6] | Potency [7] | Potency [8] | Potency [18] | Potency [9] | max response [10] 9.12% | Potency [11] | Potency [12] | Potency [13] | Potency [14] | Potency [15] | Potency [16]

CC[C@H](C)[C@H](N)C(=O)O
inactive: Potency [1] | Potency [2] | outcome [3] | Potency [19] | activity change, positive = activation [20] 5.77% [at 42.5 µM] | Potency [5] | Potency [17] | Potency [6] | Potency [7] | Potency [8] | Potency [18] | Potency [9] | max response [10] -1.16% | Potency [11] | Potency [12] | Potency [13] | Potency [14] | Potency [15] | Potency [16]

Cc1ccccc1N=Nc1ccc(N=Nc2c(O)ccc3ccccc23)c(C)c1
inactive: Potency [1] | Potency [2] | outcome [3] | Potency [19] | activity change, positive = activation [20] 11.4% [at 42.5 µM] | Potency [5] | Potency [17] | Potency [6] | Potency [7] | Potency [8] | Potency [18] | Potency [9] | max response [10] 1.3% | Potency [11] | Potency [12] | Potency [13] | Potency [14] | Potency [15] | Potency [16]
